This is part of a sample that, as a whole, favours compounds with a hit. Of some 79,000 tested, about 15% had one in any assay. Activity calls are given as the source filed them. Rule as the data show it: active = growth inhibition above about 70%; inactive = the rest.
Experiments:
[1] = NCI Yeast Anticancer Drug Screen. Data for the rad52 strain (AID 147);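 also: 0% = growth of vehicle-treated control cultures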; conditions: S. cerevisiae rad52 mutant growth inhibition, stronger effect = higher value
Outline: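 Genetically altered yeast (DNA damage repair defect) treated with compound; inhibition calculated relative to vehicle.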

[2] = NCI Yeast Anticancer Drug Screen. Data for the wt1 strain (AID 149);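 also: 0% = growth of vehicle-treated wt1 cultures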; conditions: S. cerevisiae wt1 strain (SPY 50644) growth inhibition, stronger effect = higher value
Outline: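 Yeast wt1 strain exposed to compounds; growth inhibition measured relative to vehicle-treated controls.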

[3] = NCI Yeast Anticancer Drug Screen. Data for the rad50EPP+ strain (AID 151);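 also: 0% = growth of vehicle-treated control cultures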; conditions: S. cerevisiae rad50 mutant strain, stronger effect = higher value
Outline: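 Strain rad50EPP+; compound exposure; % growth inhibition vs vehicle.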

[4] = NCI Yeast Anticancer Drug Screen. Data for the mgt1 strain (AID 153); conditions: S. cerevisiae mgt1 mutant growth inhibition, stronger effect = higher value
Outline: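 Read-out: yeast growth inhibition vs vehicle control. Strain mgt1, drawn from a panel altered in DNA damage repair or cell cycle control.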

[5] = NCI Yeast Anticancer Drug Screen. Data for the rad50 strain (AID 155);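 also: 0% = growth of vehicle-only cultures of the same strain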; conditions: S. cerevisiae rad50 strain growth inhibition, stronger effect = higher value
Outline: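 Yeast carrying a defined DNA repair defect were exposed to test compounds, and growth was compared with vehicle-treated controls to give percent inhibition.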

[6] = NCI Yeast Anticancer Drug Screen. Data for the mec2-1 strain (AID 157); conditions: S. cerevisiae mec2-1 strain, stronger effect = higher value
Outline: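 Cells of the genetically defined mec2-1 yeast strain are incubated with test compound. Inhibition of growth is calculated against vehicle-treated controls.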

[7] = NCI Yeast Anticancer Drug Screen. Data for the rad14 strain (AID 159);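 also: 0% = growth of vehicle-treated control cultures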; conditions: S. cerevisiae rad14 strain growth inhibition, stronger effect = higher value
Outline: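 Yeast cells carrying a defined DNA-repair defect were exposed to compounds, and growth inhibition was calculated relative to vehicle-treated control cultures.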

[8] = NCI Yeast Anticancer Drug Screen. Data for the sgs1 mgt1 strain (AID 161);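 also: 0% = growth of cultures given vehicle only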; conditions: S. cerevisiae sgs1 mgt1 strain, stronger effect = higher value
Outline: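 Read-out: growth inhibition vs vehicle controls. Cells: mutant yeast strain deficient in DNA damage repair.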

[9] = NCI Yeast Anticancer Drug Screen. Data for the cln2 rad14 strain (AID 165);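 also: 0% = growth equal to vehicle treated cultures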; conditions: S. cerevisiae cln2 rad14 strain, stronger effect = higher value
Outline: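 The screen exposed genetically defined yeast (cln2 rad14) to test compounds and scored growth inhibition relative to vehicle-treated controls.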

[10] = NCI Yeast Anticancer Drug Screen. Data for the bub3 strain (AID 167); conditions: S. cerevisiae bub3 mutant strain, stronger effect = higher value
Outline: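 Compounds were applied to a genetically altered yeast strain carrying a cell-cycle control defect. Growth inhibition was scored against vehicle-treated controls.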

[11] = NCI Yeast Anticancer Drug Screen. Data for the wt2 strain (AID 169);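 also: 0% = growth of vehicle-treated yeast cultures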; conditions: S. cerevisiae wt2 strain growth inhibition, stronger effect = higher value
Outline: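 Steps: yeast strain treated with compound; growth recorded; inhibition calculated relative to cultures given vehicle alone.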

[12] = NCI Yeast Anticancer Drug Screen. Data for the mlh1 strain (AID 171);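 also: 0% = growth of vehicle-treated control cultures of the same strain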; conditions: S. cerevisiae mlh1 strain growth inhibition, stronger effect = higher value
Outline: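 Yeast screen: mutant strain plus compound, growth scored against vehicle control wells.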

[13] = NCI Yeast Anticancer Drug Screen. Data for the sgs1 strain (AID 173);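 also: 0% = growth of vehicle-only control cultures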; conditions: S. cerevisiae sgs1 mutant, stronger effect = higher value
Outline: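 Inhibition of yeast growth served as the measure. The mutant strain was treated with each compound, and growth was normalised to cultures receiving vehicle alone.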

[14] = NCI Yeast Anticancer Drug Screen. Data for the mlh1 rad18 strain (AID 175); conditions: S. cerevisiae mlh1 rad18 strain growth inhibition, stronger effect = higher value
Outline: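 Compound-treated yeast growth, normalised to vehicle controls. Strain bears defined DNA repair mutations.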

[15] = NCI Yeast Anticancer Drug Screen. Data for the rad18 strain (AID 177); conditions: S. cerevisiae rad18 mutant growth inhibition, stronger effect = higher value
Outline: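 Inhibition values reflect reduced yeast growth compared with vehicle-treated controls, using a strain engineered with a DNA damage repair defect.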

[16] = at 5.0 µM (retest, dose inferred, filed as 0.5)
[17] = at 50.0 µM (retest, dose inferred, filed as 5.0)

Measured: growth inhibition

C[S+](C)C1(c2ccccc2)C(=O)c2ccccc2C1=O
inactive: [1]; at 1.2 µM 8% | [1]; at 3.7 µM 11% | [1]; at 11.0 µM 20% | [1]; at 33.0 µM 35% | [2]; at 1.2 µM 1% | [2]; at 3.7 µM 2% | [2]; at 11.0 µM 1% | [2]; at 33.0 µM 3% | [2]; at 100.0 µM 12% | [3]; at 1.2 µM 1% | [3]; at 3.7 µM 3% | [3]; at 11.0 µM 9% | [3]; at 33.0 µM 36% | [4]; at 1.2 µM 2% | [4]; at 3.7 µM 1% | [4]; at 11.0 µM 4% | [4]; at 33.0 µM 3% | [4]; at 100.0 µM 36% | [5]; at 1.2 µM 1% | [5]; at 3.7 µM 7% | [5]; [16] 7% | [5]; at 11.0 µM 18% | [5]; at 33.0 µM 42% | [6]; at 1.2 µM 3% | [6]; at 3.7 µM 0% | [6]; [16] -9% | [6]; at 11.0 µM 0% | [6]; at 33.0 µM 11% | [6]; [17] 1% | [6]; at 50.0 µM -11.7% | [6]; at 100.0 µM 30% | [7]; at 1.2 µM 1% | [7]; at 3.7 µM 0% | [7]; at 11.0 µM 2% | [7]; at 33.0 µM 6% | [7]; at 100.0 µM 22% | [8]; [16] 6% | [8]; [17] 6% | [8]; at 50.0 µM 1.35% | [9]; [16] 6% | [9]; [17] 10% | [9]; at 50.0 µM 9.8% | [10]; at 1.2 µM 1% | [10]; at 3.7 µM 2% | [10]; [16] -7% | [10]; at 11.0 µM 2% | [10]; at 33.0 µM 8% | [10]; [17] 10% | [10]; at 50.0 µM 35.9% | [10]; at 100.0 µM 30% | [11]; at 1.2 µM 2% | [11]; at 3.7 µM -1% | [11]; at 11.0 µM 0% | [11]; at 33.0 µM 6% | [11]; at 100.0 µM 32% | [12]; at 1.2 µM 1% | [12]; at 3.7 µM -1% | [12]; at 11.0 µM 0% | [12]; at 33.0 µM 7% | [12]; at 100.0 µM 30% | [13]; at 1.2 µM -1% | [13]; at 3.7 µM -2% | [13]; at 11.0 µM -1% | [13]; at 33.0 µM 16% | [13]; at 100.0 µM 52% | [14]; [16] 10% | [14]; [17] 10% | [14]; at 50.0 µM 27.9% | [15]; at 1.2 µM 5% | [15]; at 3.7 µM 9% | [15]; at 11.0 µM 16% | [15]; at 33.0 µM 36% | [15]; at 100.0 µM 54%
active: [1]; at 100.0 µM 73% | [3]; at 100.0 µM 72% | [5]; [17] 76% | [5]; at 50.0 µM 77% | [5]; at 100.0 µM 72%

CCN(CC)C(=S)N/N=C(/C)c1cccc(/C(C)=N\NC(=S)N(CC)CC)n1
inactive: [1]; at 1.2 µM -24% | [1]; at 3.7 µM -15% | [1]; at 11.0 µM 7% | [1]; at 33.0 µM 43% | [2]; at 1.2 µM -4% | [2]; at 3.7 µM -12% | [2]; at 11.0 µM 11% | [2]; at 33.0 µM 60% | [3]; at 1.2 µM 16% | [3]; at 3.7 µM 6% | [3]; at 11.0 µM 31% | [3]; at 33.0 µM 48% | [4]; at 1.2 µM 0% | [4]; at 3.7 µM -14% | [4]; at 11.0 µM 0% | [4]; at 33.0 µM 61% | [5]; at 1.2 µM -17% | [5]; at 3.7 µM -25% | [5]; [16] -14% | [5]; at 11.0 µM -12% | [5]; at 33.0 µM 50% | [5]; at 50.0 µM 55.5% | [6]; at 1.2 µM -43% | [6]; at 3.7 µM -3% | [6]; [16] 12% | [6]; at 11.0 µM -8% | [6]; at 33.0 µM 52% | [6]; at 50.0 µM 69.1% | [7]; at 1.2 µM -6% | [7]; at 3.7 µM 10% | [7]; at 11.0 µM 2% | [7]; at 33.0 µM 46% | [8]; [16] -5% | [8]; at 50.0 µM 66.7% | [9]; [16] 21% | [9]; at 50.0 µM 34.5% | [10]; at 1.2 µM 7% | [10]; at 3.7 µM 13% | [10]; [16] 39% | [10]; at 11.0 µM 16% | [10]; at 33.0 µM 56% | [10]; at 50.0 µM 65.2% | [12]; at 1.2 µM -12% | [12]; at 3.7 µM -7% | [12]; at 11.0 µM 9% | [12]; at 33.0 µM 52%
active: [1]; at 100.0 µM 90% | [2]; at 100.0 µM 87% | [3]; at 100.0 µM 79% | [4]; at 100.0 µM 91% | [5]; [17] 96% | [5]; at 100.0 µM 86% | [6]; [17] 95% | [6]; at 100.0 µM 86% | [7]; at 100.0 µM 92% | [8]; [17] 91% | [9]; [17] 91% | [10]; [17] 90% | [10]; at 100.0 µM 84% | [12]; at 100.0 µM 85%
